Measured values: PubChem BioAssay (NCI)
This is part of a sample that, as a whole, favours compounds with a hit. Of some 79,000 tested, about 15% had one in any assay. The source made the active and inactive calls. Cut-off read from the data, not from the text of the source: active = growth inhibition above about 70%; inactive = the rest.

Columns and labels:
[1] = NCI Yeast Anticancer Drug Screen. Data for the rad50 strain (AID 155);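 note: 0% = growth of vehicle-only cultures of the same strain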; conditions: S. cerevisiae rad50 strain growth inhibition, stronger effect = higher value
Outline: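 Readout: growth inhibition relative to vehicle-treated cultures. Compound exposure was carried out in a genetically defined yeast strain deficient in DNA damage repair.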

[2] = NCI Yeast Anticancer Drug Screen. Data for the mec2-1 strain (AID 157); conditions: S. cerevisiae mec2-1 strain, stronger effect = higher value
Outline: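 mec2-1 yeast strain, carrying an alteration in DNA damage repair or cell cycle control, was exposed to compounds; growth inhibition was measured relative to vehicle-treated controls.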

[3] = NCI Yeast Anticancer Drug Screen. Data for the sgs1 mgt1 strain (AID 161);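 note: 0% = growth of cultures given vehicle only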; conditions: S. cerevisiae sgs1 mgt1 strain, stronger effect = higher value
Outline: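 This yeast growth screen uses a strain with defined DNA-repair lesions; compound-treated growth is compared with vehicle-treated growth.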

[4] = NCI Yeast Anticancer Drug Screen. Data for the cln2 rad14 strain (AID 165);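 note: 0% = growth equal to vehicle treated cultures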; conditions: S. cerevisiae cln2 rad14 strain, stronger effect = higher value
Outline: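 Yeast carrying cln2 and rad14 alterations (cell cycle control and DNA damage repair) were exposed to compounds. Growth inhibition was measured against vehicle-treated controls.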

[5] = NCI Yeast Anticancer Drug Screen. Data for the bub3 strain (AID 167); conditions: S. cerevisiae bub3 mutant strain, stronger effect = higher value
Outline: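 Readout: yeast growth inhibition, expressed relative to vehicle-only wells. The test organism is a mutant strain from a panel with lesions in DNA repair or checkpoint genes.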

[6] = NCI Yeast Anticancer Drug Screen. Data for the mlh1 rad18 strain (AID 175); conditions: S. cerevisiae mlh1 rad18 strain growth inhibition, stronger effect = higher value
Outline: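 Growth inhibition of the yeast strain was measured after compound exposure and expressed relative to vehicle-treated controls. The strain carries defined defects in DNA damage repair.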

[7] = at 5.0 µM (retest, dose inferred, filed as 0.5)
[8] = at 50.0 µM (retest, dose inferred, filed as 5.0)

Measured: growth inhibition

CCC(=O)C(CCN1CCC2(CCCc3ccccc32)CC1)(c1ccccc1)c1ccccc1
inactive: [1]; [7] -2% | [2]; [7] -5% | [3]; [7] 3% | [4]; [7] -11% | [5]; [7] -2% | [6]; [7] 3%
active: [1]; [8] 89% | [1]; at 50.0 µM 98.4% | [2]; [8] 93% | [2]; at 50.0 µM 94.2% | [3]; [8] 93% | [3]; at 50.0 µM 97.8% | [4]; [8] 87% | [4]; at 50.0 µM 87.2% | [5]; [8] 91% | [5]; at 50.0 µM 94.2% | [6]; [8] 92% | [6]; at 50.0 µM 97.3%

CCOc1cc(/C=C/[N+](=O)[O-])ccc1O
active: [1]; [8] 93% | [1]; at 50.0 µM 77.2% | [2]; [8] 73% | [3]; [8] 95% | [3]; at 50.0 µM 77.7% | [4]; [8] 75% | [5]; [8] 90% | [6]; [8] 94% | [6]; at 50.0 µM 96.6%
inactive: [1]; [7] -112% | [2]; [7] -44% | [2]; at 50.0 µM 65.8% | [3]; [7] -46% | [4]; [7] -52% | [4]; at 50.0 µM 55% | [5]; [7] -60% | [5]; at 50.0 µM 43.4% | [6]; [7] -93%

CCc1cc2c(cc1O)C(C)(C)CCC2(C)C
active: [1]; at 50.0 µM 98% | [2]; at 50.0 µM 97.8% | [4]; at 50.0 µM 98% | [6]; at 50.0 µM 98%
inactive: [1]; [7] -1% | [1]; [8] 7% | [2]; [7] -2% | [2]; [8] -7% | [3]; [7] -3% | [3]; [8] 7% | [3]; at 50.0 µM 52.5% | [4]; [7] 5% | [4]; [8] 10% | [5]; [7] 3% | [5]; [8] 18% | [5]; at 50.0 µM 43% | [6]; [7] 0% | [6]; [8] 4%

C=CCC[CH2][Sn]([c]1ccccc1)([c]1ccccc1)[c]1ccccc1
active: [1]; [7] 98% | [1]; [8] 93% | [1]; at 50.0 µM 99.5% | [2]; [7] 99% | [2]; [8] 98% | [2]; at 50.0 µM 99.5% | [3]; [7] 99% | [3]; [8] 98% | [3]; at 50.0 µM 99.4% | [4]; [7] 98% | [4]; [8] 96% | [4]; at 50.0 µM 98.2% | [5]; [7] 97% | [5]; [8] 97% | [5]; at 50.0 µM 99% | [6]; [7] 99% | [6]; [8] 97% | [6]; at 50.0 µM 99.4%

c1ccc(NC2=NCCN2)nc1
active: [1]; [8] 82% | [2]; [8] 99% | [3]; [8] 70% | [5]; [8] 84% | [6]; [8] 98%
inactive: [1]; [7] -4% | [1]; at 50.0 µM 14.4% | [2]; [7] -26% | [2]; at 50.0 µM 34.2% | [3]; [7] 11% | [3]; at 50.0 µM 62.3% | [4]; [7] 24% | [4]; [8] 49% | [4]; at 50.0 µM 0.35% | [5]; [7] -8% | [5]; at 50.0 µM 25.4% | [6]; [7] -13% | [6]; at 50.0 µM 15.2%

CC1CCOC(=O)/C=C/C=C/C(=O)OC2CC3OC4C5OC5(C)C(O)CC4(COC(=O)C1O)C2(C)C31CO1 (configuration not stated)
active: [1]; [8] 95% | [1]; at 50.0 µM 90.3% | [2]; [8] 90% | [2]; at 50.0 µM 92% | [3]; [8] 95% | [3]; at 50.0 µM 91.5% | [4]; [8] 97% | [4]; at 50.0 µM 89.5% | [5]; [8] 95% | [5]; at 50.0 µM 89.2% | [6]; [8] 94% | [6]; at 50.0 µM 89.4%
inactive: [1]; [7] 16% | [2]; [7] 27% | [3]; [7] 21% | [4]; [7] 42% | [5]; [7] 18% | [6]; [7] 17%

COC1OC(COC(C)=O)C(OC(C)=O)C(OC(C)=O)[CH]1[Hg][I] (configuration not stated)
active: [1]; [7] 99% | [1]; [8] 99% | [1]; at 50.0 µM 99.2% | [2]; [7] 99% | [2]; [8] 99% | [2]; at 50.0 µM 99.6% | [3]; [7] 100% | [3]; [8] 100% | [3]; at 50.0 µM 99.6% | [4]; [7] 99% | [4]; [8] 99% | [4]; at 50.0 µM 98.9% | [5]; [7] 99% | [5]; [8] 99% | [5]; at 50.0 µM 99.3% | [6]; [7] 99% | [6]; [8] 99% | [6]; at 50.0 µM 99.2%

O=P(CP(=O)(c1ccccc1)c1ccccc1)(c1ccccc1)c1ccccc1.[CH3][Sn]([CH3])([Cl])[Cl]
active: [2]; at 50.0 µM 89.3%
inactive: [1]; [7] 6% | [1]; [8] 27% | [1]; at 50.0 µM 21.4% | [2]; [7] 21% | [2]; [8] 9% | [3]; [7] 5% | [3]; [8] 8% | [3]; at 50.0 µM 22.9% | [4]; [7] 3% | [4]; [8] -12% | [4]; at 50.0 µM 8.35% | [5]; [7] 0% | [5]; [8] 8% | [5]; at 50.0 µM 4.25% | [6]; [7] 2% | [6]; [8] 15% | [6]; at 50.0 µM 19.4%

S=P(Nc1ccccc1)(Nc1ccccc1)Nc1ccccc1
active: [1]; [8] 94% | [1]; at 50.0 µM 96.8% | [2]; [8] 94% | [2]; at 50.0 µM 98% | [3]; [8] 95% | [3]; at 50.0 µM 96.8% | [4]; [8] 94% | [4]; at 50.0 µM 97.7% | [5]; [8] 92% | [5]; at 50.0 µM 98.2% | [6]; [8] 94% | [6]; at 50.0 µM 96.8%
inactive: [1]; [7] 21% | [2]; [7] 18% | [3]; [7] 12% | [4]; [7] 7% | [5]; [7] 19% | [6]; [7] 23%
